# Results filed as inconclusive are left out. Activity calls are given as the source filed them. How the source made its calls: active means hit-call score of the fitted dose curve at least 0.9, where 1 is the maximum; inconclusive means response in the unintended direction; inactive means score below 0.9.
# Read-out: Cytochrome P450 2B6 (Homo sapiens) (UniProt P20813)
# Test: CLD_CYP2B6_6hr: CellzDirect (CLD) Gene Expression Assay for xenobiotic metabolism (CYP2B6) at 6 hours (AID 2283677);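 further: actives raise CYP2B6 transcript above DMSO baseline so AC50 marks an inducer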
# Procedure: CLD_6hr is a cell-based, multiplexed-readout assay that uses hepatocyte, a human liver primary cell, with measurements taken at 6 hours after chemical dosing in a 96-well plate.CLD_CYP2B6_6hr is one of 16 assay component(s) measured or calculated from the CLD_6hr assay. It is designed to make measurements of mRNA induction, a form of inducible reporter, as detected with chemiluminescence signals by Quantitative Nuclease Protection Assay (qNPA) technology.Data from the assay component CLD_CYP2B6_6hr was analyzed at the endpoint, CLD_CYP2B6_6hr, in the positive analysis fitting direction relative to DMSO as the negative control and baseline of activity. Using a type of inducible reporter, gain-of-signal activity can be used to understand changes in the reporter gene as they relate to the gene CYP2B6. Furthermore, this assay endpoint can be referred to as a primary readout. To generalize the intended target to other relatable targets, this assay endpoint is annotated to the cyp intended target family, where subfamily is xenobiotic metabolism.
# Human hepatocyte cultures were treated daily for two consecutive days with fresh dosing solutions containing appropriate concentrations of the 320 ToxCast chemicals (chemical identities were blinded to CellzDirect and other ToxCast collaborators), vehicle control (0.2% DMSO), and positive control inducers as summarized in Table 1. Due to the large number of treatment groups and chemicals examined, the ToxCast chemicals were divided into two groups (spanning two independent cultures of hepatocytes from separate donor preparations (Hu778: ToxCast plates 1 and 2; Hu776: ToxCast plates 3 and 4). Each preparation of human hepatocyte cultures was treated with respective vehicle control, medium only control, set of six positive controls/reference chemicals for the five hepatic receptor pathways, and a subset of eight of the ToxCast chemicals (indoxacarb, pyrithiobac-sodium, norflurazon, cyhalofop-butyl, methomyl, thiram, acetochlor, and propiconazole). These replicate data, coupled with internal replicates designed within the blinded ToxCast chemical library, provided additional data to evaluate interindividual differences between hepatocyte preparations and their potential impact on chemical profiles.Cell morphology and integrity were evaluated using phase-contrast microscopy as an indicator of hepatocyte cell health (Tyson & Green, 1987). Cultures for each treatment group (i.e., media, vehicle [0.2% DMSO], positive control inducers [multiple concentrations], and the ToxCast chemicals [multiple concentrations]) were observed and cell morphology was assessed relative to vehicle control cultures at each harvest time point (0, 6, 24, or 48 h). […] Images were evaluated at the conclusion of the study to assess changes in cell integrity and account for the effects of chemical exposure on uncharacteristic changes in concentration-dependent gene expression profiles. The results from these determinations of apparent cytotoxicity were annotated (yes/no) alongside the corresponding qNPA data for reference.At the conclusion of each treatment period, hepatocyte cultures (96-well) were washed with 1 volume of HBSS, lysed by addition of 25 ul ArrayPlate lysis buffer (HTG, Tucson, AZ), and 70 ul/well of Denaturation Oil, denatured by incubation at 95C for 10 min, and frozen at approximately -70C until analysis by nuclease protection assay (qNPA) (Roberts et al., 2007). For qNPA analysis, cell lysates were thawed at 50C for approximately 30 min, qNPA probes were added, and samples were incubated at 95C for 10 min to begin the detection process by denaturing the target RNA, dissociating the duplexes and secondary structure hybridization. At the conclusion of the hybridization period, S1 nuclease reagent was added to each sample to digest all nonprotected nucleotides at 50C for 60-90 min. […]
Compound,AC50,outcome
CSc1nc(NC(C)C)nc(NC(C)C)n1,4010 nM (active),
CC(C)[C@H](C(=O)O[C@H](C#N)c1cccc(Oc2ccccc2)c1)c1ccc(Cl)cc1,3420 nM (active),
CCC(=NOC/C=C/Cl)C1=C(O)CC(C2CCOCC2)CC1=O (stereo not given),,inactive
CCCCN(CC)c1c([N+](=O)[O-])cc(C(F)(F)F)cc1[N+](=O)[O-],2130 nM (active),
CCOP(=S)(OCC)Oc1ccc2c(C)c(Cl)c(=O)oc2c1,1440 nM (active),
CN(C)C(=O)Nc1cccc(C(F)(F)F)c1,,inactive
CCCCOC(=O)[C@@H](C)Oc1ccc(Oc2ccc(C#N)cc2F)cc1,,inactive
C[Si](Cn1cncn1)(c1ccc(F)cc1)c1ccc(F)cc1,32400 nM (active),
CCOP(=S)(OCC)Oc1cc(C)nc(C(C)C)n1,1960 nM (active),
CCOP(=S)(OCC)Oc1ccc([N+](=O)[O-])cc1,2580 nM (active),
CC1(C(=O)Nc2ccc(O)c(Cl)c2Cl)CCCCC1,,inactive
Nc1c(Cl)cc([N+](=O)[O-])cc1Cl,20000 nM (active),
COc1cccc(C(=O)NN(C(=O)c2cc(C)cc(C)c2)C(C)(C)C)c1C,1290 nM (active),
CN(C)NC(=O)CCC(=O)O,,inactive
C#CCC1=C(C)C(OC(=O)C2C(C=C(C)C)C2(C)C)CC1=O (stereo not given),1080 nM (active),
C#CC(C)(C)NC(=O)c1cc(Cl)cc(Cl)c1,4150 nM (active),
CCCSP(=O)(OCC)SCCC,374 nM (active),
CNC(=O)ON=C(C)SC,,inactive
CCOC(=O)CC(SP(=O)(OC)OC)C(=O)OCC (stereo not given),14400 nM (active),
CSC1=N[C@@](C)(c2ccccc2)C(=O)N1Nc1ccccc1,1880 nM (active),

Compound,AC50,outcome
CNC(=O)ON=C(SC)C(=O)N(C)C,,inactive
CCCSP(=O)(OCC)Oc1ccc(Br)cc1Cl (stereo not given),3750 nM (active),
CCCOc1nn(C(=O)NS(=O)(=O)c2ccccc2C(=O)OC)c(=O)n1C,,inactive
Cc1cc(C2CC2)nc(Nc2ccccc2)n1,1580 nM (active),
O=[N+]([O-])c1cc(C(F)(F)F)c(Cl)c([N+](=O)[O-])c1Nc1ncc(C(F)(F)F)cc1Cl,,inactive
C[N+]1(C)CCCCC1,,inactive
CC(COc1ccc(Oc2ccccc2)cc1)Oc1ccccn1 (stereo not given),3970 nM (active),
CN(C)[C@@H]1C(=O)C(C(N)=O)=C(O)[C@@]2(O)C(=O)C3=C(O)c4c(O)cccc4[C@@](C)(O)[C@H]3[C@H](O)[C@@H]12,,inactive
CCOC(=O)COc1cc(-c2nn(C)c(OC(F)F)c2Cl)c(F)cc1Cl,2630 nM (active),
FC(F)C(F)(F)OCC(Cn1cncn1)c1ccc(Cl)cc1Cl (stereo not given),1120 nM (active),
N#CSCSC#N,,inactive
CCC(CC)Nc1c([N+](=O)[O-])cc(C)c(C)c1[N+](=O)[O-],3470 nM (active),
CCc1cccc(CC)c1N(COC)C(=O)CCl,2580 nM (active),
CC(=NC#N)N(C)Cc1ccc(Cl)nc1,,inactive
CCOP(=S)(Oc1cnc(C(C)(C)C)nc1)OC(C)C (stereo not given),470 nM (active),
CCOP(=O)(NC(C)C)Oc1ccc(SC)c(C)c1 (stereo not given),3130 nM (active),
CC(C)=CC1C(C(=O)OCN2C(=O)C3=C(CCCC3)C2=O)C1(C)C (stereo not given),5940 nM (active),
CSc1nnc(C(C)(C)C)c(=O)n1N,10900 nM (active),
CNC(=O)Oc1cccc2c1OC(C)(C)O2,2740 nM (active),
CCC(=O)Nc1ccc(Cl)c(Cl)c1,7900 nM (active),

# — PubChem BioAssay (EPA / NIEHS)
